For two compounds, residual activity results are on record in ChEMBL document CHEMBL2218924, “A broad activity screen in support of a chemogenomic map for kinase signalling research and drug discovery” (Biochem J, 2013).

In assay [1] the target is T1, Serine/threonine-protein kinase 17A (Homo sapiens) (UniProt Q9UEE5).
T1 sequence (whole entry): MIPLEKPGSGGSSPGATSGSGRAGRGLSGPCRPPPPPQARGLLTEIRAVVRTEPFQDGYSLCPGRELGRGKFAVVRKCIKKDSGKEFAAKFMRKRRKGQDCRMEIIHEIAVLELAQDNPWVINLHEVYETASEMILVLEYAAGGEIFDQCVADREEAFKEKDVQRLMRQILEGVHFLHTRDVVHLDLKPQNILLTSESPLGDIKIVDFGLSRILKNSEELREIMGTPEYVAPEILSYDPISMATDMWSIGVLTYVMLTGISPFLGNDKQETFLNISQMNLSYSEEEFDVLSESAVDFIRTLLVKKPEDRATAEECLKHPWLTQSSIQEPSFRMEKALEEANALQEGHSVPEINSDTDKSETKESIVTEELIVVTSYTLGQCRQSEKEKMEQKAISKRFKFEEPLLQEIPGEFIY
To be noted: at 1 µM.

Assay [2] deals with T1, Serine/threonine-protein kinase 17A (Homo sapiens). Particulars: at 10 µM.
For assay [3], the target named is T2, Dual specificity tyrosine-phosphorylation-regulated kinase 2 (Homo sapiens) (UniProt Q92630).
T2 sequence (whole entry): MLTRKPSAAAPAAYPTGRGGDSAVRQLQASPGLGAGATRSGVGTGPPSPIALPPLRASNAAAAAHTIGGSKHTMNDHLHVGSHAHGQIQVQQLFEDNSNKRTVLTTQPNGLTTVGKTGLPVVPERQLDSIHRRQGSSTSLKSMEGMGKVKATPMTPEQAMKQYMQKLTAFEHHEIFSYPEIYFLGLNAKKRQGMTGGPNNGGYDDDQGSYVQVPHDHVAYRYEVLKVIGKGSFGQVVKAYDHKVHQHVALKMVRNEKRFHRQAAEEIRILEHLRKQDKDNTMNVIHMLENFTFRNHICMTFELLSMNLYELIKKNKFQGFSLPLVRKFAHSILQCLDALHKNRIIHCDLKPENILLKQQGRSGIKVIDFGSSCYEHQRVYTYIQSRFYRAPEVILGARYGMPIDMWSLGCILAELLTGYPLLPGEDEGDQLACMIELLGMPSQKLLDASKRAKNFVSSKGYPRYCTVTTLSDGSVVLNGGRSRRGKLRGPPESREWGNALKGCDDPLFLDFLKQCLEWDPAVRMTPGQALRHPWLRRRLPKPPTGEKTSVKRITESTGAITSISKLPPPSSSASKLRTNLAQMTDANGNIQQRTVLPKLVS
To be noted: at 1 µM.

The target of assay [4] is T2, Dual specificity tyrosine-phosphorylation-regulated kinase 2 (Homo sapiens). To be noted: at 10 µM.
For assay [5], the target named is T3, Ephrin type-A receptor 1 (Homo sapiens) (UniProt P21709).
T3 sequence (whole entry): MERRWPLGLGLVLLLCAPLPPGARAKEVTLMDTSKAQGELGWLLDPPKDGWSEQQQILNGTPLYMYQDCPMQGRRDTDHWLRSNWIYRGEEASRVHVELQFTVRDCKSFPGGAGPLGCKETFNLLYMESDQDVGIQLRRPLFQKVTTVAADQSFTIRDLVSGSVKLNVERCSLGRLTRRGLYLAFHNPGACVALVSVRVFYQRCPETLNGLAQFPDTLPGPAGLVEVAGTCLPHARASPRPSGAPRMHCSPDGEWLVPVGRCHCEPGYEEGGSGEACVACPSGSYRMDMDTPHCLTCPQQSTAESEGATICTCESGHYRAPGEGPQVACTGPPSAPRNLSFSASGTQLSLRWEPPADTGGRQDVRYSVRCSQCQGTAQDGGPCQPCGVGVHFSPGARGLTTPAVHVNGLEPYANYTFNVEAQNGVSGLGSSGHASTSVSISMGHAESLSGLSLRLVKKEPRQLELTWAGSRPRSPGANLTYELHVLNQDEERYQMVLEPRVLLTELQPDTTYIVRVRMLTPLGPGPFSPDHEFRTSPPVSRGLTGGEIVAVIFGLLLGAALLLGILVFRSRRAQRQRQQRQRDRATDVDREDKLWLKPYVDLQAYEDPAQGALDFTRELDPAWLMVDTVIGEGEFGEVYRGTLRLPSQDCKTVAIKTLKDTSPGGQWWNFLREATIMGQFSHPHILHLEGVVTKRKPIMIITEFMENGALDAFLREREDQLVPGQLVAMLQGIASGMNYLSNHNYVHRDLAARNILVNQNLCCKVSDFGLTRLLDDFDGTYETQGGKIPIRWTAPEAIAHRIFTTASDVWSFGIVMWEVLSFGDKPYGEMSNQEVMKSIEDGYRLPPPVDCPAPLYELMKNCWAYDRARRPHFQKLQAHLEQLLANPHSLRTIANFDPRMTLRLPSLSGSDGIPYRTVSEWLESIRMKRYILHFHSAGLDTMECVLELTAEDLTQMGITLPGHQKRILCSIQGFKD
Particulars: at 1 µM.

Assay [6] concerns the target T3, Ephrin type-A receptor 1 (Homo sapiens). Particulars: at 10 µM.
Assay [7] addresses Ephrin type-A receptor 2 (Homo sapiens) (UniProt P29317). To be noted: at 1 µM.
The target is the same in assay [8]. Particulars: at 10 µM.
Assay [9] deals with T4, Ephrin type-A receptor 3 (Homo sapiens) (UniProt P29320).
T4 sequence (whole entry): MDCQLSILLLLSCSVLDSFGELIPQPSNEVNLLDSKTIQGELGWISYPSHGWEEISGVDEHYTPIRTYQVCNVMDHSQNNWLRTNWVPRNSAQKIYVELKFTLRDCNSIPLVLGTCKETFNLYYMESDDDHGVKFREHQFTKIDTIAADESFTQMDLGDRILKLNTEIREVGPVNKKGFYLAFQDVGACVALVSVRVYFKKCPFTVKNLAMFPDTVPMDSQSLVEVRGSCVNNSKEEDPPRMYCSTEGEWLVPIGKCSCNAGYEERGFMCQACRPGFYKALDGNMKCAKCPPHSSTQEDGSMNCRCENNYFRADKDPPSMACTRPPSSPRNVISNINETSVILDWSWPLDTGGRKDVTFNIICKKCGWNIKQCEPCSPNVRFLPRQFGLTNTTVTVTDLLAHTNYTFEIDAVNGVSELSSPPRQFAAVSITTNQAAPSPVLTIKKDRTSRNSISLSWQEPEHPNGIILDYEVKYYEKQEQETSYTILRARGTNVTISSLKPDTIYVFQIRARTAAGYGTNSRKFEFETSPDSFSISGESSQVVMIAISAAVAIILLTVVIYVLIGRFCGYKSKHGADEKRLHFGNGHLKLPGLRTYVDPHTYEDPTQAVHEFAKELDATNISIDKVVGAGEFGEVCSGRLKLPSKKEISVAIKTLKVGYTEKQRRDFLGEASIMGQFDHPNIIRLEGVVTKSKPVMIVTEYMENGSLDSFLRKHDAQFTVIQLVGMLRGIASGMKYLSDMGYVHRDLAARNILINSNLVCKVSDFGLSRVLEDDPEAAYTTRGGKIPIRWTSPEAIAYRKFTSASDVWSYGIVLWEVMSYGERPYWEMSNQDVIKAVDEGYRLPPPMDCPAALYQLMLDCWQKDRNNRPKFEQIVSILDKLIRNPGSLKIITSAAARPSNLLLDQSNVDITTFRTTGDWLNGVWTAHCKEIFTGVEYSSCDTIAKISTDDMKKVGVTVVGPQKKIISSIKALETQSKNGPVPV
Particulars: at 1 µM.

Assay [10] addresses T4, Ephrin type-A receptor 3 (Homo sapiens). Particulars: at 10 µM.
Assay [11] has as its target Ephrin type-A receptor 4 (Homo sapiens) (UniProt P54764). To be noted: at 1 µM.
For assay [12] the target is unchanged. To be noted: at 10 µM.
For assay [13], the target named is Ephrin type-A receptor 5 (Homo sapiens) (UniProt P54756). To be noted: at 1 µM.
Sequence of Ephrin type-A receptor 5 (Homo sapiens) (P54756 whole entry): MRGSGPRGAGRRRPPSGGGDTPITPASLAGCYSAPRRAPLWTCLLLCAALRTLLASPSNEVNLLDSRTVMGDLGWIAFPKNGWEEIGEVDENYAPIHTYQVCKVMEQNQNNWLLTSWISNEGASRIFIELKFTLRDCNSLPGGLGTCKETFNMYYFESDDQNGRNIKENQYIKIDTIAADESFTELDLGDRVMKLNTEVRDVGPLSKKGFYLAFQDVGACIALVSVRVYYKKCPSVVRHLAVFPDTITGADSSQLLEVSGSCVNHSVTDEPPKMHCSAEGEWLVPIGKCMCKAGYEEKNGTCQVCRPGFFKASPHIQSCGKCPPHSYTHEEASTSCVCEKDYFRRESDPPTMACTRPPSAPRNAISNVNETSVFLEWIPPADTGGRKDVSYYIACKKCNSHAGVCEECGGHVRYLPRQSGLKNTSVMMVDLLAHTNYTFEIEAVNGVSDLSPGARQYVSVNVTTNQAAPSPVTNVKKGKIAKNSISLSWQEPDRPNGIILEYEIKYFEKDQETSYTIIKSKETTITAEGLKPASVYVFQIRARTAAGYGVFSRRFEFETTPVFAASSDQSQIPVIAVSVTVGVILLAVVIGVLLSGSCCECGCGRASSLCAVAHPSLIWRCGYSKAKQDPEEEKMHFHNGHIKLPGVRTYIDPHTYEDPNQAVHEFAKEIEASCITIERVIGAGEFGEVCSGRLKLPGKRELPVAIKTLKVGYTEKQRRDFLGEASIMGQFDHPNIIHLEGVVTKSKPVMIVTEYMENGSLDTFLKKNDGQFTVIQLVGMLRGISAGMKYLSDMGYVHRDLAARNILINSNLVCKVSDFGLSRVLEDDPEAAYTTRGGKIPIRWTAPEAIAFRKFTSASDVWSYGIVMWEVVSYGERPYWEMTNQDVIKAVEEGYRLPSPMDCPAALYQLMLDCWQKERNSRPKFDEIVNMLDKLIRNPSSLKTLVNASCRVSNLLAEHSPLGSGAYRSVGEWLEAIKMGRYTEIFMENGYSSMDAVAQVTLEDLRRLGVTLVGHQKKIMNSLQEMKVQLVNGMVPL
For assay [14] the target is unchanged. To be noted: at 10 µM.
Assay [15] deals with Ephrin type-A receptor 7 (Homo sapiens) (UniProt Q15375). Particulars: at 1 µM.
Sequence of Ephrin type-A receptor 7 (Homo sapiens) (Q15375 28-998 limits assumed): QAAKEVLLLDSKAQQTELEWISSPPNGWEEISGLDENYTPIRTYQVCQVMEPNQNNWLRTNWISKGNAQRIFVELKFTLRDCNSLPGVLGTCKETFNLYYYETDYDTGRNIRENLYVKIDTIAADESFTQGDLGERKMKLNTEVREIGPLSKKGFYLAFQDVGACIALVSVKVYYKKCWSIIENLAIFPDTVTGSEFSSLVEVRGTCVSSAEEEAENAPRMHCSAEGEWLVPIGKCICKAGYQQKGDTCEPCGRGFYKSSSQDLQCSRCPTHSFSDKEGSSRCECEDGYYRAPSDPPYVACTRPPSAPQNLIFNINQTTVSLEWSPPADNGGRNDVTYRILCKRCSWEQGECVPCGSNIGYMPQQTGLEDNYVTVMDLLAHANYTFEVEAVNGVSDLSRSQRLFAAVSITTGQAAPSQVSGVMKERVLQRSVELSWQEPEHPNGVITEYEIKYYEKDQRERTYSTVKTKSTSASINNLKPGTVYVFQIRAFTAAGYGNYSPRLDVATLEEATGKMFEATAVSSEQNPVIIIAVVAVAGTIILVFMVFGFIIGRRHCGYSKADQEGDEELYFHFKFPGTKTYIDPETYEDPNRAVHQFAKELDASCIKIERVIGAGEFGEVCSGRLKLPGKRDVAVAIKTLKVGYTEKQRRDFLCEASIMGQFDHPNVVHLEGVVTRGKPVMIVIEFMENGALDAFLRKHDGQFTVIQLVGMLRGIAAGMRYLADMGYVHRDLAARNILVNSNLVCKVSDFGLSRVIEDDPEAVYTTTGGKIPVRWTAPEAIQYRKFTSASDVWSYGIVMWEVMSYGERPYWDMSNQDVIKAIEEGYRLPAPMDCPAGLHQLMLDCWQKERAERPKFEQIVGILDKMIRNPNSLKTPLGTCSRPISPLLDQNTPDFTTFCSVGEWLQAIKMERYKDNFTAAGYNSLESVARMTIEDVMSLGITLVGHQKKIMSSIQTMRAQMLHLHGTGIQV
Assay [16] shares this target. To be noted: at 10 µM.
The target of assay [17] is T5, Ephrin type-A receptor 8 (Homo sapiens) (UniProt P29322).
T5 sequence (whole entry): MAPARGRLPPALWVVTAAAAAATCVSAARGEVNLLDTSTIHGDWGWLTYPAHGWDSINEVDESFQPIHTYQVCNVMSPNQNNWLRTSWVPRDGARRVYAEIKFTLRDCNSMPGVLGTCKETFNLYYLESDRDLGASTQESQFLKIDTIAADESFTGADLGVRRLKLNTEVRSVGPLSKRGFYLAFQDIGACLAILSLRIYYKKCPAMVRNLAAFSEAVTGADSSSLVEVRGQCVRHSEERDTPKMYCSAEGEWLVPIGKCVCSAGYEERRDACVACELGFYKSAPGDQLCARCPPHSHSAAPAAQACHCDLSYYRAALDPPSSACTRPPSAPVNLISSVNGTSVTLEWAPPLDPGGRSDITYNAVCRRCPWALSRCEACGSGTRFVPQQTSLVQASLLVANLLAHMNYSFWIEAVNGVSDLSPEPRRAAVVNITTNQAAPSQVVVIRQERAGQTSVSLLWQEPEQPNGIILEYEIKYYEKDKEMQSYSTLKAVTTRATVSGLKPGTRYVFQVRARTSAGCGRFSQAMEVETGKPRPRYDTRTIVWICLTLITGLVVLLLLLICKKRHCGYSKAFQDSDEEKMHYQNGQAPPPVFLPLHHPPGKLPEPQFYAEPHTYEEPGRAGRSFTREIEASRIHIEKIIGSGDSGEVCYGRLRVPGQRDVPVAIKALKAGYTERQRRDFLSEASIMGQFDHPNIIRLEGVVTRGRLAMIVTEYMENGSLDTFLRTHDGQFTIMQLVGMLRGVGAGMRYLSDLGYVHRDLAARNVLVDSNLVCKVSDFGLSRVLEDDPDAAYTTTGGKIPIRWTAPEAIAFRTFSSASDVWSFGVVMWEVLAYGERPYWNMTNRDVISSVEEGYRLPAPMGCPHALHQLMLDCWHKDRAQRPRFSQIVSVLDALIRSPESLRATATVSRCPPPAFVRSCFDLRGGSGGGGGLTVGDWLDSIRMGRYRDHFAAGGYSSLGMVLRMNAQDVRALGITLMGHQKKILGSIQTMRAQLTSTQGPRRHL
To be noted: at 1 µM.

The target of assay [18] is T5, Ephrin type-A receptor 8 (Homo sapiens). Particulars: at 10 µM.
The target in assay [19] is T6, Ephrin type-B receptor 1 (Homo sapiens) (UniProt P54762).
T6 sequence (whole entry): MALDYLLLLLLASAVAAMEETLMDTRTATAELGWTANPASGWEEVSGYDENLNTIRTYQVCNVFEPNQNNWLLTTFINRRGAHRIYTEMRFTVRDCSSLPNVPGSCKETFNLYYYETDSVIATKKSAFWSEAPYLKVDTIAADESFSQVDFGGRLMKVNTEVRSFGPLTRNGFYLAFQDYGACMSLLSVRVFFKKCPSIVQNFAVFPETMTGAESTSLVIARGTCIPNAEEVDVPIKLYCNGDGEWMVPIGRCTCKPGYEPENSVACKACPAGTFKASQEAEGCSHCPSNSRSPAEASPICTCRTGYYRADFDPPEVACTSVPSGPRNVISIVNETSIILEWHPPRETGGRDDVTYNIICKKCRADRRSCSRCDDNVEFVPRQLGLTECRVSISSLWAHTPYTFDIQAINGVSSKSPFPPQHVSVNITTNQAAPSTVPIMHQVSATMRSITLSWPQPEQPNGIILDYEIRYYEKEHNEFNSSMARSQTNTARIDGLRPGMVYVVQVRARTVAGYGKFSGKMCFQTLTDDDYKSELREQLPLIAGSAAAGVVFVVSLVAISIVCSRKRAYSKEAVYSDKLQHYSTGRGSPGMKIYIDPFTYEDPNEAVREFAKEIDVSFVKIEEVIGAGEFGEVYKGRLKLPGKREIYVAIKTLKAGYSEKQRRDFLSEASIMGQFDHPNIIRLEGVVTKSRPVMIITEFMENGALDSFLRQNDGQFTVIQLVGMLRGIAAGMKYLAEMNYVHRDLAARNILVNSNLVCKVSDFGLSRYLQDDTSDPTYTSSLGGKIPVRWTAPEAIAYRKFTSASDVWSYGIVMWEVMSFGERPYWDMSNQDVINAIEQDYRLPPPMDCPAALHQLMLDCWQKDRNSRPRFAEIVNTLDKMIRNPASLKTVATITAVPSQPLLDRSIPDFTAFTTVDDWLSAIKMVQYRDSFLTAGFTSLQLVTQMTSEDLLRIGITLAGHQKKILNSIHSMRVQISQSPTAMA
Particulars: at 1 µM.

The target in assay [20] is Epidermal growth factor receptor (Homo sapiens) (UniProt P00533). Particulars: at 10 µM.

Sequence of Ephrin type-A receptor 2 (Homo sapiens) (P29317 whole entry): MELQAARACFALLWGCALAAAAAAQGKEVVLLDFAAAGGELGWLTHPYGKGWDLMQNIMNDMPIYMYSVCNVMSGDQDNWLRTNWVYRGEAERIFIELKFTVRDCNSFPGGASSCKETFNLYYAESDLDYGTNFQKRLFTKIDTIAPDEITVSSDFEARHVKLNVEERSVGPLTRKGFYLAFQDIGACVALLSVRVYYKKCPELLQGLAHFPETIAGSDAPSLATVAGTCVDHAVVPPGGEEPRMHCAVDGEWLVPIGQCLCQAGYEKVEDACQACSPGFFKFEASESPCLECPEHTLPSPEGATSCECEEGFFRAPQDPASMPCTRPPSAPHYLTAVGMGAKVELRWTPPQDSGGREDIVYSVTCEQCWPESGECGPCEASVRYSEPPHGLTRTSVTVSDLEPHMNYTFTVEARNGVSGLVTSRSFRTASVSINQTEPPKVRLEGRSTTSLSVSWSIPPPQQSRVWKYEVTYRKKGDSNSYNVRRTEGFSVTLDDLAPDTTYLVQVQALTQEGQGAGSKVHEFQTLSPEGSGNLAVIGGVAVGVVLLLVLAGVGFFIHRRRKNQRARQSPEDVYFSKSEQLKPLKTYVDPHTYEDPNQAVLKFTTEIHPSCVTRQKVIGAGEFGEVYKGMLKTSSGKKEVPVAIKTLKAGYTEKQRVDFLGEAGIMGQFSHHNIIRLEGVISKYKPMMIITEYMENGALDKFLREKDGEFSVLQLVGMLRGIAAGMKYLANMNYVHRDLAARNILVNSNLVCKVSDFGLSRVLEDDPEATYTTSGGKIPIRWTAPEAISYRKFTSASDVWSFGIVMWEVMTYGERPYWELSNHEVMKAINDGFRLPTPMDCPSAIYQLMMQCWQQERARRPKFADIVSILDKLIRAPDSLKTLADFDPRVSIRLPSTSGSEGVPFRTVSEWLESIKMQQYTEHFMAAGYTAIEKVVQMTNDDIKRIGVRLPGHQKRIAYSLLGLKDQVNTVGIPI
Sequence of Ephrin type-A receptor 4 (Homo sapiens) (P54764 whole entry): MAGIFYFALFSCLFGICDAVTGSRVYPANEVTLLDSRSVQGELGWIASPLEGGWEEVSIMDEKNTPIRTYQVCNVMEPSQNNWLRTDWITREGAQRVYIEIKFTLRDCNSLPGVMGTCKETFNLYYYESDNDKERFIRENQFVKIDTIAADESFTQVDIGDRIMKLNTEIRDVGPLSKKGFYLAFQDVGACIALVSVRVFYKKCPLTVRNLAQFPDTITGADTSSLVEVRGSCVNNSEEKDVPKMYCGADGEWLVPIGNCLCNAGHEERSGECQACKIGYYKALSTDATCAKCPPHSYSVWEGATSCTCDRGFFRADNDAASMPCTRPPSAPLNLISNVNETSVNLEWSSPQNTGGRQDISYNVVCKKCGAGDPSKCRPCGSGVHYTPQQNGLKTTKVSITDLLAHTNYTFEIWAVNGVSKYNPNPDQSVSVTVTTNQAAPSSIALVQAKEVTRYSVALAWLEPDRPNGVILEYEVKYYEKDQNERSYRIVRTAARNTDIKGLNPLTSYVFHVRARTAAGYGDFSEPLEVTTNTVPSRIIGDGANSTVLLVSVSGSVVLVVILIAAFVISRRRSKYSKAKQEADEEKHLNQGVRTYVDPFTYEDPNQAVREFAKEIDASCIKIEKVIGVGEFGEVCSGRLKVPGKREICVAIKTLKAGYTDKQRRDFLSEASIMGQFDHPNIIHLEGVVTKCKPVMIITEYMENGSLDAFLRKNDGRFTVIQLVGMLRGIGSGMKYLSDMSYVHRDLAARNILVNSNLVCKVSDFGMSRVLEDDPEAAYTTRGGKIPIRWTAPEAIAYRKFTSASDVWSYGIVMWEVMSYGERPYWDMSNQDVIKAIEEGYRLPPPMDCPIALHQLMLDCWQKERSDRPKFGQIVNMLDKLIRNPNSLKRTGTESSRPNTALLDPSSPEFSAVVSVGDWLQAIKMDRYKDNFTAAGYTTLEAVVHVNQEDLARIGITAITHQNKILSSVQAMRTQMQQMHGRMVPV

Consider `O=c1[nH]c2ccccc2n1C1CCN(Cc2ccc(-c3nc4cc5[nH]cnc5cc4nc3-c3ccccc3)cc2)CC1`, for which the residual activity was 126% in assay [1]; 112% in assay [2]; 111% in [3]; 98% in [4]; 102% in assay [5]; 90% in assay [6]. For the same compound, the residual activity in assay [7] is 103%; in [8] it was 95%; in assay [9], 112%; in assay [10], 76%; in [11], 112%; in assay [12], 81%. Besides, the residual activity was 114% in [13]; 99% in assay [14]; 97% in assay [15]; 93% in assay [16]; 108% in assay [17]; 104% in assay [18]. For the same compound, in [19], the residual activity came out at 93%.
For `CCn1cnc2c(Nc3cccc(Cl)c3)nc(N[C@@H]3CCCC[C@@H]3N)nc21`, the residual activity in [1] turned out to be 90%; in [2] it was 83%; in assay [4], 85%; in assay [20], 95%; in assay [5], 15%; in assay [6], 3%. In addition, the residual activity in assay [7] stood at 66%; in assay [8], 24%; in assay [9], 61%; in [10], 9%; in assay [11], 98%; in [12] it was 49%. Further, the residual activity in assay [13] was found to be 70%; in [14], 15%; in assay [15], 78%; in assay [16] it was 23%; in [17], 89%; in assay [18], 31%. In assay [19], the residual activity was found to be 32%.
